According to PubChem BioAssay (EPA / NIEHS):
Records with an inconclusive call do not appear. Calls of active or inactive are those of the source. The calls were made as follows: active = hit-call score of the fitted dose curve at least 0.9, where 1 is the maximum; inconclusive = response in the unintended direction; inactive = score below 0.9.

How the values were obtained:
[1] = TOX21_p53_BLA_p2_viability: Viability Assessment in the Tox21 HCT-116 p53 Agonism Beta-lactamase Assay, Phase 2 (AID 2283591);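 also: compound exposure lasted 16 h at 37 °C; actives lower the ATP signal meaning cytotoxicity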
How it was run: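 HCT116 p53-bla cells, 4000/well, dosed after 5 h plating (217-fold dilution of DMSO stocks) and incubated 16 h at 37C. Viability taken as cellular ATP by CellTiter-Glo luminescence after 30 min RT; signal loss marks cytotoxicity.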

[2] = biological target: Cellular tumor antigen p53 (Homo sapiens) (UniProt P04637); test: TOX21_p53_BLA_p2_ratio: Tox21 HCT-116 p53 Agonism Beta-lactamase Assay, Ratio, Phase 2 (AID 2283592)
Chain of Cellular tumor antigen p53 (Homo sapiens) (P04637 whole entry, looked up): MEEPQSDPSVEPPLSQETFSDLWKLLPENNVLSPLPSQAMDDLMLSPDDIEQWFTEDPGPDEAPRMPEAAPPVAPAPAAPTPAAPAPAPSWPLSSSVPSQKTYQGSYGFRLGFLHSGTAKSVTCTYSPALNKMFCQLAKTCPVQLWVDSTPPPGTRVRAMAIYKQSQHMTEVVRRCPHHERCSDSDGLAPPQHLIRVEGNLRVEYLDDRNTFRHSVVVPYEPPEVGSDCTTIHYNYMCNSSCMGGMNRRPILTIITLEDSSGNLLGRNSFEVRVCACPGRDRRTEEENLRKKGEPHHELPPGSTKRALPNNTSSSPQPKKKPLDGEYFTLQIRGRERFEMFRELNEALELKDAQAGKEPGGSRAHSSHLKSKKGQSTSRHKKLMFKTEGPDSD
How it was run: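 HCT-116 cells with p53-responsive beta-lactamase reporter, 4000 cells/well, preincubated 5 h, then compound in DMSO (217-fold dilution) for 16 h at 37C. CCF4-AM substrate 2 h at room temperature; 460/530 nm emission ratio fitted upward versus DMSO.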

[3] = TOX21_p53_BLA_p3_viability: Viability Assessment in the Tox21 HCT-116 p53 Agonism Beta-lactamase Assay, Phase 3 (AID 2283593);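 also: cells exposed to compound for 16 h before reading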
How it was run: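 HCT116 cells, 4000/well, dosed 5 h after plating by pin transfer (217-fold dilution from DMSO stock) and incubated 16 h at 37C, 5% CO2. Viability read as ATP luminescence with CellTiter-Glo after 30 min at room temperature.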

[4] = TOX21_p53_BLA_p4_viability: Viability Assessment in the Tox21 HCT-116 p53 Agonism Beta-lactamase Assay, Phase 4 (AID 2283597);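 also: hits lower the luminescence signal meaning cytotoxicity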
How it was run: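 HCT-116 p53-bla cells, 4000/well, dosed after 5 h attachment and incubated 16 h at 37 °C, 5% CO2. Viability from CellTiter-Glo ATP luminescence after 30 min at room temperature, taken after the beta-lactamase read; loss of signal indicates cytotoxicity.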

[5] = biological target: Cellular tumor antigen p53 (Homo sapiens) (UniProt P04637); test: TOX21_p53_BLA_p5_ratio: Tox21 HCT-116 p53 Agonism Beta-lactamase Assay, Ratio, Phase 5 (AID 2283599)
How it was run: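 HCT-116 p53-bla cells (4000/well) plated 5 h, dosed with compound (217-fold DMSO dilution) for 16 h at 37 C; CCF4-AM substrate 2 h at room temperature. Activity is the 460/530 nm emission ratio (405 nm excitation), fitted in gain-of-signal direction versus DMSO.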

[6] = TOX21_p53_BLA_p5_viability: Viability Assessment in the Tox21 HCT-116 p53 Agonism Beta-lactamase Assay, Phase 5 (AID 2283600)
How it was run: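 HCT-116 p53 beta-lactamase reporter cells, 4000/well, were exposed to compound (pin transfer, 217-fold dilution) for 16 hours at 37C. Cellular ATP was read by CellTiter-Glo luminescence after 30 min at room temperature.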

[7] = biological target: Cellular tumor antigen p53 (Homo sapiens) (UniProt P04637); test: TOX21_p53_BLA_p4_ratio: Tox21 HCT-116 p53 Agonism Beta-lactamase Assay, Ratio, Phase 4 (AID 2283601)
How it was run: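 HCT-116 p53 beta-lactamase reporter cells (4000/well) preincubated 5 h, then compound (217-fold dilution of DMSO stock) for 16 h at 37C. CCF4-AM substrate added 2 h at room temperature; 460/530 nm emission ratio fitted upward versus DMSO.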

Measured: outcome

CCCCCSCCCCC
inactive: [1] | [2] | [3] | [4] | [5] | [6]

Cc1c(C(=O)O)cccc1[N+](=O)[O-]
inactive: [1] | [2] | [3] | [4] | [5] | [6] | [7]

CC1(C)S[C@@H]2[C@H](NC(=O)C(C(=O)O)c3ccsc3)C(=O)N2[C@H]1C(=O)O (some centres undefined)
inactive: [1] | [2] | [3] | [4] | [5] | [6]
